Experiment [1] relates to Zika virus NS2B-NS3 protease (unlinked complex). Briefly: Primary screen GU Rhodamine qHTS for Zika virus inhibitors: Unlinked NS2B-NS3 protease assay (AID 1347159). Further: nearly all actives have a fitted effect of over 60% in size. Further: potency means the concentration at half of the fitted maximal effect. The gist of the method: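 Compounds, tested up to 114 microM, were incubated for 15 minutes with 25 nM unlinked NS2B-NS3 protease at pH 8.0. Cleavage of 1.5 microM Rhodamine110 substrate was then followed by fluorescence for 15 minutes.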
(In general: qHTS replaces the single test concentration by a dilution series.)

Experiment [2] has as its system Zika virus NS2B-NS3 protease (linked construct). In words: Primary screen NINDS Rhodamine qHTS for Zika virus inhibitors (AID 1347160). Further: nearly all actives have a fitted effect of over 55% in size. Particulars: outcome: dose series up to 57.1 µM unless noted. A digest of the protocol: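 Percent inhibition, normalized to uninhibited and enzyme-free controls, is fitted to a 4-parameter Hill equation. Fluorescence change comes from a 15-min cleavage of 1.5 microM bis-peptide Rhodamine110 substrate by 25 nM linked NS2B-NS3 at room temperature.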

Experiment [3] can be described thus: qHTS to identify inhibitors of the type 1 interferon - major histocompatibility complex class I in skeletal muscle: primary screen against the NCATS Pharmaceutical Collection (AID 1347407).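 Further: luminescence of HiBiT knocked into endogenous HLA-B as interferon-induced MHC class I level; on the % scale 0 is the no-effect control and ±100 the full control effect.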 A digest of the protocol: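 A qHTS format is used: 8-point, 1:5 compound series with 46 uM top final concentration, applied alongside 4 ng/ml IFN-beta to HLA-B*08:01-HiBiT knock-in myoblasts. Luminescence is measured after 24 h treatment.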

The target in experiment [4] is Protein phosphatase 1D (Homo sapiens) (UniProt O15297). In words: RapidFire Mass Spectrometry qHTS Assay for Modulators of WT P53-Induced Phosphatase 1 (WIP1) (AID 1347424).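 Further: amount of dephosphorylated VEPPL-S-QETFS peptide product formed by WIP1; series mostly up to about 63 µM; plate controls were DMSO wells for no effect and GSK830371 inhibitor control at 10 µM for full effect.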 A digest of the protocol: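 WIP1 (10 nM final) was preincubated 1 h at room temperature with compounds in Tris-HCl pH 7.5, 30 mM MgCl2, TCEP, EGTA, BSA; 2 uM VEPPL-pS-QETFS phosphopeptide was added for 5 min, quenched with formic acid, and dephosphorylated product quantified by RapidFire MS.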
Sequence of Protein phosphatase 1D (Homo sapiens) (O15297 whole entry, looked up): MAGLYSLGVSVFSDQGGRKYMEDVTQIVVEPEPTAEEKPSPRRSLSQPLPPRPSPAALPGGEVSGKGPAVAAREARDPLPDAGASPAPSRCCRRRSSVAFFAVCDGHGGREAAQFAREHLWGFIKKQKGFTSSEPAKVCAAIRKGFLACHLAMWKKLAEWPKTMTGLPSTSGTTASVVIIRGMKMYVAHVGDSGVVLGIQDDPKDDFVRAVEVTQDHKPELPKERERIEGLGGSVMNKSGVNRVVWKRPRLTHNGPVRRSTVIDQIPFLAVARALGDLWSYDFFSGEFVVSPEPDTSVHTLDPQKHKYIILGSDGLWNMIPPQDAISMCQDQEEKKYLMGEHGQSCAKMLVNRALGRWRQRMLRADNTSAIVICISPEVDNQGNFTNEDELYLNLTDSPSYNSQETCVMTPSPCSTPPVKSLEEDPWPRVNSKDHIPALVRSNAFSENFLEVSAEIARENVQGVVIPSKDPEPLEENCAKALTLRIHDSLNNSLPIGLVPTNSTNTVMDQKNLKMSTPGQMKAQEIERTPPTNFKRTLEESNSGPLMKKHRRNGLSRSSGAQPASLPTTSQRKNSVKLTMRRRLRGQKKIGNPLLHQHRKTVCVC

For experiment [5] the target is unchanged. In words: Rhodamine-PBP qHTS Assay for Modulators of WT P53-Induced Phosphatase 1 (WIP1) (AID 1347425). Further: % of control where 0% means no effect. The gist of the method: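 Steps: enzyme with Rh-PBP sensor and compounds, room-temperature incubation of 1 hr, baseline read, addition of VEPPL-pS-QETFS (10 uM final), kinetic fluorescence reads at 525/598 nm. Activity equals final minus baseline signal.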

Experiment [6] in a line: Primary qHTS for inhibitors of La Crosse Virus (LACV) - induced cell death in SH-SY5Y cells (AID 1508616).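 Further: top concentration of the series differs between compounds; 0% = infected DMSO wells and 100% = uninfected DMSO wells; higher means more rescue of cells from virus-induced death.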 A digest of the protocol: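 Readout was luminescence from ATPLite 1step added after a 6-day LACV infection (0.01 MOI) of SH-SY5Y cells that had received pin-transferred compound 24 hr after seeding.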
The target of experiment [7] is Calcium and integrin-binding protein 1 (Homo sapiens) (UniProt Q99828). In words: Primary qHTS for Identification of Calcium Integrin Binding Protein 1 (CIB1) Competitor (AID 1508620).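 Further: GST tagged CIB1 binding a fluorescein labelled alphaIIb integrin peptide tracer; top concentration of the series differs between compounds; on the % scale 0 is the no-effect control and ±100 the full control effect.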 The gist of the method:
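Fluorescence polarization competition: CIB1-GST (1 uM final) preincubated with compound 15 min at room temperature, then FITC-labeled alphaIIb peptide (100 nM final) added for another 15 min. Polarization read at Ex 480/Em 540.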

For experiment [8], the target named is Lysine-specific demethylase 5B (Homo sapiens) (UniProt Q9UGL1). In words: Optimization screen for KDM5B Histone Demethylases FDH coupled qHTS against the LOPAC library (AID 1347166). Further: 0% is about no effect. The gist of the method:
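KDM5BDeltaAP (200nM final) preincubated 10 min with compound, then 12.5uM H3K4Me3, 25uM a-ketoglutarate, ascorbate, Fe(II), NAD+ and FDH added; 50mM HEPES pH 7.5, 0.01% Tween-20. NADH fluorescence (340/450 nm) change over 30 min, room temperature.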

Experiment [9] can be described thus: Tertiary RLuc qRT-PCR qHTS assay for Zika virus inhibitors (AID 1347169). Further: potency means the concentration at half of the fitted maximal effect; nearly all actives have a fitted effect of over 55% in size. The gist of the method:
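Inhibition of ZIKV-RLuc replication in Vero cells, read as Renilla luminescence 1-1.5 hrs after live-cell substrate addition, following 48-72 hrs infection at MOI 1-2 in presence of compound.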
(In general: Quantitative PCR measures a nucleic acid by following its amplification.)

A short description of experiment [10]: qHTS for inhibitors of adenylyl cyclases using a fission yeast platform: a pilot screen against the NCATS LOPAC library (AID 1347410).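 Further: plate controls were DMSO vehicle for no effect and DPI positive control for full effect.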 The gist of the method:
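Inhibition of GNAS-stimulated AC9 activity in S. pombe was inferred from derepression of a PKA-repressed fbp1-GFP reporter, measured as cytometric fluorescence after 18 h at 30C with compounds at up to 57 µM.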

The target in experiment [11] is Single-stranded DNA cytosine deaminase (Homo sapiens) (UniProt Q9GZX7). In words: Validation qHTS assay for inhibitors of Activation Induced Cytidine Deaminase (AID): AID signal (AID 1347429). Further: on the % scale 0 is the no-effect control and ±100 the full control effect. The gist of the method:
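In this coupled qHTS, AID deaminates a FRET-labelled ssDNA substrate in the presence of UDG over 4 hr at room temperature. Compounds span up to 114 uM final.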

Experiment [12] concerns the target Calcium and integrin-binding protein 1 (Homo sapiens) (UniProt Q99828). In words: Validation qHTS for Identification of Calcium Integrin Binding protein 1 (CIB1) Competitor (AID 1508618). Further: on the % scale 0 is the no-effect control and ±100 the full control effect. The gist of the method:
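In this qHTS validation, the LOPAC set (up to 114 uM) was tested for blocking CIB1 binding to a fluorescein-tagged alphaIIb peptide, with FP detection at 480/540 nm.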

A short description of experiment [13]: Counterscreen qHTS for small molecule stabilizers of the endoplasmic reticulum resident proteome: GLuc-NoTag assay (AID 1508627).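 Further: SH-SY5Y cells given compound then 100 nM thapsigargin to empty ER calcium; series mostly up to about 76 µM; 0% = thapsigargin alone and -100% = DMSO vehicle control.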 The gist of the method:
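SH-SY5Y cells stably expressing constitutively secreted GLuc (no SERCaMP tag) were pre-incubated 5 h, treated with compound for 19 h, then 100 nM thapsigargin for 4 h at 37C; medium GLuc read by coelenterazine luminescence.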
Background: A counterscreen serves to expose hits that act by an unwanted route or on another target.

Our source for the Potency, outcome and activity change, negative = inhibition values is PubChem BioAssay (NCATS).

SMILES strings stand for the structures. Values without a mark were called inactive. Results filed as inconclusive are left out. Activity calls are given as the source filed them. The call rests on the fitted dose curve; in most records, active means well fitted curve in the direction sought with a large enough effect; inconclusive means small, poorly fitted or top-dose-only effect, or another doubt; inactive means no such curve, though single readings can be large; an effect the other way counts as inactive or inconclusive.

Sequence of Lysine-specific demethylase 5B (Homo sapiens) (Q9UGL1 whole entry, looked up): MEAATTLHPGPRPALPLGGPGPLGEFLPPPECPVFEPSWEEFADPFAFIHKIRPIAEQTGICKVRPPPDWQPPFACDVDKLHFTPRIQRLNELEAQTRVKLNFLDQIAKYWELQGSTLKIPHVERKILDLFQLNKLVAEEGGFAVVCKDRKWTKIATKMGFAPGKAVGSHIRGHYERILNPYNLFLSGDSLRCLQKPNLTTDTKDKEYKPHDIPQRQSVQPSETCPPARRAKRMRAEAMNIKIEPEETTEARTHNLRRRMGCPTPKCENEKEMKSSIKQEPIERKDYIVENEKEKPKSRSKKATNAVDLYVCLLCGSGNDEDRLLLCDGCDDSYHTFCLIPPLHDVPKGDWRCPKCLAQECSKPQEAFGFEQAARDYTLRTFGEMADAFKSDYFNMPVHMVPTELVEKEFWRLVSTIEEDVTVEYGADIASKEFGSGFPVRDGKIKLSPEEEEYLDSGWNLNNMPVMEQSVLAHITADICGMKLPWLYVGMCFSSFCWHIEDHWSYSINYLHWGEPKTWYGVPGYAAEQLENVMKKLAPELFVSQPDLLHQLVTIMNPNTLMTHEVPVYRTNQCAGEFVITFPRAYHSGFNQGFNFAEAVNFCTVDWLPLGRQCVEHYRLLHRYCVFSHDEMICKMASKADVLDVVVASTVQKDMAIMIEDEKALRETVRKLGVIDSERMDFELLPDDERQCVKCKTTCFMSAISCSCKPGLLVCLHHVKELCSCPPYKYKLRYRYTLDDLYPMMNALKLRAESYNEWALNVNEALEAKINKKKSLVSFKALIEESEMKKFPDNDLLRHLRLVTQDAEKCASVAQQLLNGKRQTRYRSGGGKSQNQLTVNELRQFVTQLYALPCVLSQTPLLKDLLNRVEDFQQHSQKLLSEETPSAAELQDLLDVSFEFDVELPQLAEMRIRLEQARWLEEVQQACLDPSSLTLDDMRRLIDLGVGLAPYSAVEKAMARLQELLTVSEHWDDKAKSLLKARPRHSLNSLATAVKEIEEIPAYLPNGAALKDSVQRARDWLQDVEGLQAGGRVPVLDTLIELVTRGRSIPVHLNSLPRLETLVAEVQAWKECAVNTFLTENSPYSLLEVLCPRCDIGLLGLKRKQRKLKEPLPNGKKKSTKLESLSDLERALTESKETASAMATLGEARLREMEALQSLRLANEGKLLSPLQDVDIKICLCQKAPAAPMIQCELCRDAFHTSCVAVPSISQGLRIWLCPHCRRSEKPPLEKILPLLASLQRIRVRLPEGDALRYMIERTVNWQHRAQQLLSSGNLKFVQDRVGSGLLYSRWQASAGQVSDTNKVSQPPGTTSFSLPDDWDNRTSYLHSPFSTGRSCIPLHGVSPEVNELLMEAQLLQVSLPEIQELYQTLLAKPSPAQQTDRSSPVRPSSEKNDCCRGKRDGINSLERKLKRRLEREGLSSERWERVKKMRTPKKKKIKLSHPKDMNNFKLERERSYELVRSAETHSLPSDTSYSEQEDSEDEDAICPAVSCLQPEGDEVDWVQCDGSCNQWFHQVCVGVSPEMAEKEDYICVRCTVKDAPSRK
Sequence of Single-stranded DNA cytosine deaminase (Homo sapiens) (Q9GZX7 whole entry, looked up): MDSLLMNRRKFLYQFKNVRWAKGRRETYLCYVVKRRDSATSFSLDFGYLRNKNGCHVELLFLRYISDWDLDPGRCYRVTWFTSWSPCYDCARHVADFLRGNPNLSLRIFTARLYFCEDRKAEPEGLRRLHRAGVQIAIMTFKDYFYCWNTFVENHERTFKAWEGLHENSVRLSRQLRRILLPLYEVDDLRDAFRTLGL
Sequence of Calcium and integrin-binding protein 1 (Homo sapiens) (Q99828 whole entry, looked up): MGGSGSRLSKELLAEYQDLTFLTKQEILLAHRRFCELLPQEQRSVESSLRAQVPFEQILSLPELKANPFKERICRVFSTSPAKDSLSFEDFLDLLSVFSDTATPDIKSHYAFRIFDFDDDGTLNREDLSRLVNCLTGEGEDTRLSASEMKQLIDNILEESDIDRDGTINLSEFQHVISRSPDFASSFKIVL

For `O=C(O)Cc1ccccc1Oc1ccc(Cl)cc1Cl`, the Potency entry in [1], in [3], in experiment [4] and in experiment [7] was “inactive” throughout. In addition, the compound was called inactive in experiment [2], in experiment [5] and in [6].
With `O=[N+]([O-])c1ccc(-c2nc(-c3ccc(F)cc3)c(-c3ccncc3)[nH]2)cc1`, the Potency is 79.4 µM (active) in [1] and 4.66 µM (active) in [9]. In addition, the compound was called inactive in experiment [2], in [8], in [10], in experiment [11], in experiment [6] and in [12]. Moreover, in [7], the Potency result was “inactive”.
Turning to `CC(C)(C)c1nnc(NS(=O)(=O)c2ccccc2)s1`, the result in experiment [2], in [5] and in [6] was inactive. In addition, the Potency result in [3], in experiment [4] and in experiment [7] was “inactive” each time.
As to `N[C@@H](Cn1ccc(=O)c(O)c1)C(=O)O`, the outcome in [2] is “inactive [at 4.91 µM]”. Moreover, the outcome in experiment [8], in [10], in [11], in experiment [6] and in experiment [12] was inactive. Besides, in experiment [7], the activity change, negative = inhibition is 2.21% [at 12.4 µM].
As to `CC(=O)OCC(=O)Nc1cc(C#N)cc(NC(=O)COC(C)=O)c1Cl`, the compound was called inactive in experiment [2], in experiment [5] and in experiment [6]. In addition, the Potency result in experiment [3], in experiment [4] and in experiment [7] was “inactive” throughout.
For the compound `Clc1ccc2c(c1)N=C(N1CCNCC1)c1ccccc1N2`, the result in [2], in [8], in [10], in experiment [11], in experiment [6] and in experiment [12] was inactive. The Potency result in experiment [7] and in experiment [13] was “inactive” in each case.
Take `C[N+]1(CC2COC(c3ccccc3)(c3ccccc3)O2)CCCCC1` (stereo not drawn): the outcome in experiment [2] was “inactive [at 33.1 µM]”. The Potency entry in experiment [3], in experiment [4] and in experiment [7] was “inactive” in each case. The call in experiment [5] and in experiment [6] was inactive.
With `Cc1nn(-c2ccccc2)c(C)c1/C=N/N1CCN(Cc2ccccc2)CC1`, the result in experiment [2], in [8], in experiment [10], in experiment [11], in [6] and in experiment [12] was inactive. In [7], the Potency entry was “inactive”.
For the compound `O=[N+]([O-])c1nccn1CO[C@@H](CO)[C@H](O)CO`, the Potency result in experiment [1], in [3], in experiment [4] and in experiment [7] was “inactive” in each case. The result in experiment [2], in experiment [5] and in experiment [6] was inactive.
`COC(=O)C1=CO[C@@H](O)[C@@H]2C(CO)=CC[C@H]12`: the result in [2], in [8], in experiment [10], in experiment [11], in experiment [6] and in [12] was inactive. Further, in [7], the Potency result was “inactive”.
Regarding `Nc1ncnc2n[nH]c(Nc3ccc(F)cc3)c12`, the compound was called inactive in [2], in [8], in experiment [10], in [11], in experiment [6] and in experiment [12]. Besides, in experiment [7], the Potency result is “inactive”.
In the case of `CN1[C@@H]2CC[C@H]1CC(NC(=O)n1c(=O)[nH]c3ccccc31)C2` (stereo partly drawn), the call in experiment [2], in [5] and in experiment [6] was inactive. Moreover, the Potency result in experiment [3], in [4] and in experiment [7] was “inactive” each time.
